# proKLK7 act = activates the human kallikrein-7 zymogen. P49862. actives 0.9% (n = 370,000). activation, % at 7 µM. AID 652039. purified proKLK7, EDANS-DABCYL substrate fluorescence; 100% is mature enzyme control, 0% vehicle;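 active = activation above the mean of all tested compounds plus 3 SD, computed per campaign excluding outliers beyond control limits, cut at about 13% in these data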
# Target sequence (P49862 whole entry, looked up): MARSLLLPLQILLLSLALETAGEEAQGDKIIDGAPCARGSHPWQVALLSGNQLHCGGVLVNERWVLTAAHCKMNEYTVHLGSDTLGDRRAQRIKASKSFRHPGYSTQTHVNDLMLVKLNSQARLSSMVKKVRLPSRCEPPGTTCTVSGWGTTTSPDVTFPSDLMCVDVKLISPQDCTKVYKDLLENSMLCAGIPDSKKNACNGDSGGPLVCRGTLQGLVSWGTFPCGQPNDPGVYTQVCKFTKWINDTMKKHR
# HGIII-sPLA2 inh = Inhibits HGIII-sPLA2 liposome hydrolysis, primary screen. QFRET BODIPY PC-A2 liposome hydrolysis, fluorescence. inhibition, % at 12.2 µM. actives 0.56% (n = 370,000). AID 743126;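 active = inhibition above mean plus 3 SD of compounds lying within the high and low control bounds, cut at about 19% in these data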;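 also: 0% = median of test compound wells and 100% = no enzyme DMSO wells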
# ADAM17 inh = inhibits human ADAM17. P78536. recombinant ADAM17, EDANS/DABCYL FRET peptide cleavage. inhibition, % at 6.95 µM. actives 0.83% (n = 370,000). AID 720648;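 active = inhibition above the mean of compounds lying between control limits plus 3 SD, set per campaign, cut at about 8.5% in these data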;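 also: 0% = DMSO-only wells as the low control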
# ADAM10 inh = inhibitors of human ADAM10 | recombinant ADAM10, EDANS/DABCYL FRET peptide cleavage, 3 h | actives 0.62% (n = 370,000) | inhibition, % at 7 µM | AID 720582;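 active = inhibition above a per-campaign cutoff equal to the mean of compounds falling between control-based bounds plus 3 SD, cut at about 20% in these data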;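 also: 0% = DMSO wells while the 100% control is not disclosed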
# PLC-gamma1 inh = PLC-gamma1 (human) inhibition, primary screen; P19174; purified PLC-gamma1, fluorogenic substrate, fluorescence; inhibition, % at 12.2 µM; actives 0.84% (n = 370,000); AID 720700; in the data active = inhibition above about 9.5%
# PLCb3 inh = PLC-beta3 (human) inhibition, primary screen. Purified PLC-beta3, fluorogenic substrate, fluorescence. actives 0.18% (n = 370,000). Q01970. inhibition, % at 12.2 µM; in the data active = inhibition above about 11%;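 also: 0% = median of compound wells on plate and 100% = full blocker control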
# hGIII sPLA2 conf = human GIII-sPLA2 inhibition, confirmation | inhibition, % at 12.2 µM | shares compounds with HGIII-sPLA2 inh | actives 34% (n = 2,000) | AID 743280 | recombinant hGIII-sPLA2, BODIPY PC-A2 QFRET fluorescence;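 active = mean inhibition across triplicates above the hit cutoff set in the earlier primary screen, cut at about 19% in these data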;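 also: 0% = enzyme with DMSO and 100% = DMSO wells lacking enzyme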
# 535nm interf = 535nm fluorescence interference, HGIII-sPLA2 counter-screen; shares compounds with HGIII-sPLA2 inh; BODIPY FL product fluorescence interference, QFRET; inhibition, % at 12.2 µM; actives 8.5% (n = 2,000); AID 743282;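 active = average inhibition above the solvent-only control mean plus 3 SD, cut at about 6% in these data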;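 also: 0% = DMSO with substrate plus product and 100% = DMSO with substrate alone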
# 535nm interf DR = counter-screen for HGIII-sPLA2 inhibitors: 535nm fluorescence interference, dose response; shares compounds with HGIII-sPLA2 inh; BODIPY FL product fluorescence interference, cell-free; IC50, µM; 240 tested, under 10 active;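 active = IC50 at or below 10 µM; inactive = IC50 above 10 µM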
# An asterisk follows results filed as active; i = inactive; / = no result shown; ! = repeats disagree. Sampled rows, rich in hits. Any-hit rate of the full collection: about 3.4%.
SMILES,proKLK7 act,HGIII-sPLA2 inh,ADAM17 inh,ADAM10 inh,PLC-gamma1 inh,PLCb3 inh,hGIII sPLA2 conf,535nm interf,others
Cc1ccc(NC(=S)NNC(=O)c2nnn(-c3ccccc3)c2C)cc1,0.5,36.1*,4.7,6.1,6.0,1.4,31.1*,-3.3,535nm interf DR=>122
O=C(NNC(=S)NC(=O)c1ccccc1Cl)c1cccc([N+](=O)[O-])c1,-0.7,24.6*,-0.5,-6.5,1.0,-0.5,36.6*,-0.6,535nm interf DR=>122
COC(=O)c1cnc(Nc2nc(C(N)c3ccccc3Cl)cs2)nc1C(F)(F)F (configuration not stated),0.2,12.5,0.6,7.2,-0.6,6.9,/,/,
Nc1nc2ncccc2cc1C(=O)C1=C(c2ccccc2)Cc2ccccc21,0.4,2.3,-4.5,-12.8,-0.1,-5.5,/,/,
Cc1ccccc1C(=O)NCCCCc1ccccc1,-0.3,-2.9,1.2,9.2,4.5,3.8,/,/,
CCCCCC[N+](C)(C)CC/C=C1/c2ccccc2Sc2ccc(Cl)cc21,-0.3,19.4*,2.0,-9.3,2.5,-4.8,1.1,-58.9,
Oc1cc(O)cc(C=Cc2ccc(O)c(O)c2)c1,-134.7,-4.2,-47.6,-139.6,-300.4,-424.8,/,/,
CC(C)CN(C(=O)COC(=O)CCc1nc2ccccc2s1)c1c(N)n(Cc2ccccc2)c(=O)[nH]c1=O,0.1,19.5*,0.7,-7.1,4.5,-9.3,9.0,-9.4,
COc1ccc(C2c3ccc4ccccc4c3Oc3ncn(CCCO)c(=N)c32)cc1 (configuration not stated),0.3,-10.7,3.6,11.2,4.5,-3.5,/,/,
Cc1ccc(C)c(NC(=S)NNC(=O)c2csc(C)c2C)c1,-0.7,20.8*,5.8,18.5,7.6,7.1,37.7*,0.7,535nm interf DR=>122
N#Cc1ccccc1OCCN1C(=O)c2ccccc2C1=O,0.1,-5.2,-3.3,-1.0,1.2,0.9,/,/,
c1ccc2cc(Cn3ccc4ccc(-c5ccc6cc[nH]c6c5)cc43)ccc2c1,-2.0,23.2*,-15.8,-40.1,-56.4,-87.1,6.2,10.3*,
CC1Cc2nc(SCC(=O)NCc3ccccc3)n(Cc3ccccc3)c(=O)c2S1 (configuration not stated),-0.3,-8.3,1.8,0.9,5.5,0.2,/,/,
O=C(Cc1cccs1)NNC(=S)NCc1ccc(Cl)cc1,-0.9,19.3*,2.3,8.3,0.8,-0.3,45.3*,0.2,535nm interf DR=>122
CCCCNS(=O)(=O)/C=C/c1ccc(OC)cc1CNC(=O)OC(C)(C)C,0.0,-2.5,0.6,-3.9,-5.0,-5.6,/,/,
CCCCc1n[nH]c(=S)n1Cc1ccc(Cl)cc1,-0.6,19.6*,-0.4,10.2,0.5,0.3,25.8*,-1.2,
Cc1cccc(OCCNc2cc(N3CCOCC3)ccc2[N+](=O)[O-])c1,0.2,19.3*,1.2,-3.5,1.9,1.1,-1.9,-15.7,
CCCCCOc1ccc(CSC(=N)N)cc1[N+](=O)[O-],0.0,44.5*,0.0,0.6,5.1,3.0,29.6*,-17.8,535nm interf DR=>122
Cc1cccc(NC(=S)N2CCN(c3ccc(F)cc3)CC2)c1,0.3,25.9*,-4.2,16.1,0.7,-3.2,10.6,-4.6,
CC(C)(C)NC(=O)c1cnn(-c2ccccc2)c1NC(=O)c1ccccc1,-0.3,-4.8,-0.8,-0.7,2.6,2.9,/,/,
Cc1ccc(Cn2cc(CN(C3CC3)S(=O)(=O)c3ccccc3Br)nn2)cc1,0.1,-5.3,1.6,4.7,-0.1,-0.6,/,/,
Cc1cc(Br)cc(C)c1NC(=O)c1ccccc1[N+](=O)[O-],0.1,21.4*,-0.2,-5.6,2.0,-5.3,4.4,-7.0,
Oc1ccc(-c2csc(Nc3cccc4ccccc34)n2)cc1O,3.4,21.2*,-18.7,-33.9,-16.9,-29.8,9.5,11.0*,
S=C(NCCc1ccccc1)N/N=C/c1cccs1,0.2,20.0*,5.9,7.4,7.4,-8.0,20.3*,-0.7,
OC(c1ccccc1)(c1ccccc1)C1CCN(CCCNc2ccccc2F)CC1,0.2,-20.0,-1.4,-0.4,1.6,2.8,/,/,
SMILES,proKLK7 act,HGIII-sPLA2 inh,ADAM17 inh,ADAM10 inh,PLC-gamma1 inh,PLCb3 inh,hGIII sPLA2 conf,535nm interf,others
CCOC(=O)CN(C(=O)CNC(=O)c1cccs1)C(C(=O)NC1CCCCC1)c1cccnc1 (configuration not stated),1.0,2.0,0.5,3.5,6.5,2.2,/,/,
COC(=O)CCn1[nH]c(=O)c2ccccc2c1=O,-0.7,24.4*,-4.3,-9.5,-12.8,-17.0,-3.9,-4.1,
Nn1c(SCC(=O)Nc2nccs2)nnc1-c1cc(-c2ccc(Cl)cc2)n[nH]1,-0.3,-6.3,1.3,2.7,2.4,1.8,/,/,
COc1ccc(C2CC3CN(C4CCCCC4)C(=O)C3N2C)cc1 (configuration not stated),-0.3,4.3,-5.8,-5.2,-1.7,-0.2,/,/,
COc1ccc(-n2sc3c(c2=S)-c2cc(OC)ccc2NC3(C)C)cc1,0.2,27.3*,8.3,8.8,4.2,2.2,12.3,8.1*,
Cc1ccccc1Cn1ccc2ccc(-c3ccc4ccn(Cc5ccccc5)c4c3)cc21,-1.1,8.1,-10.4,-28.4,-66.2,-91.8,/,/,
O=C(NNC(=S)NC(=O)c1ccccc1[N+](=O)[O-])c1ccccc1[N+](=O)[O-],0.4,22.6*,-1.3,3.9,3.6,5.1,24.0*,-0.3,
Cc1ccc(C(=O)Nc2nc(C(N)Cc3ccc(C(F)(F)F)cc3)cs2)cc1 (configuration not stated),0.2,22.8*,-4.5,-3.9,1.5,-0.5,4.7,-2.8,
O=c1c2ccccc2[nH]c(=S)n1CCCN1CCOCC1,-0.2,5.3,-3.6,-1.8,8.8,5.0,/,/,
COc1ccc2c(c1)cc(C(=O)N/N=C/c1c(O)c(C(=O)O)cc3ccccc13)n2C,-72.7,19.2*,-63.4,-133.4,i,i,16.5,2.1,
O=C(NC(Cc1c[nH]c2ccccc12)C(=O)O)c1cccs1 (configuration not stated),-0.1,-7.0,2.5,5.7,-3.6,-1.2,/,/,
CCOc1ccc(-c2n[nH]c(C)c2-c2ccccc2OC)c(O)c1,0.3,-24.5,4.3,19.1,2.2,2.4,/,/,
O=C(NCC1COc2ccccc2O1)c1ccc(NC(=O)c2c(Cl)cccc2Cl)cc1 (configuration not stated),-0.4,-9.5,5.8,11.6,-0.1,-0.7,/,/,

# Assay outcomes from PubChem BioAssay.
